Source: PubChem BioAssay (The Scripps Research Institute Molecular Screening Center)
Sampled rows, rich in hits. Any-hit rate of the full collection: about 2.3%.
M1 PAM parental – counter-screen for M1 PAMs: effect in parental CHO-K1 cells; AID 602247; activation, % at 3 µM; hit rate 0.02% among 360,000; ATP EC20, Fluo-8 calcium fluorescence; 0% at ATP EC20, 100% at ATP max;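 active = activation above the run cutoff, the mean activation of all test compounds plus 3 SD, cut at about 40% in these data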;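 note: peak over basal fluorescence ratio in a 140 s read after ATP addition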
CHO-K1 Ca antag – M1 antagonist counterscreen hit in parental CHO-K1 cells; ATP-induced calcium, Fluo-8 fluorescence; inhibition, % at 3 µM; hit rate 0.6% among 360,000;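 active = inhibition above a per-plate cutoff, the plate's mean sample inhibition plus 3 SD, cut at about 24% in these data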;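 note: 0% = DMSO plus EC80 ATP and 100% = DMSO alone without ATP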
CHRM1 agonist – human M1 muscarinic receptor agonism; activation, % at 3 µM; AID 588814; P11229; hit rate 0.33% among 360,000; CHO-K1 hM1, Fluo-8 calcium fluorescence, agonist mode; 0% DMSO, 100% acetylcholine EC100;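 active = activation above the run's mean compound activation plus 3 SD, cut at about 16% in these data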;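 note: peak over basal fluorescence ratio within a 140 s kinetic read after compound addition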
Target sequence (P11229 whole entry, looked up): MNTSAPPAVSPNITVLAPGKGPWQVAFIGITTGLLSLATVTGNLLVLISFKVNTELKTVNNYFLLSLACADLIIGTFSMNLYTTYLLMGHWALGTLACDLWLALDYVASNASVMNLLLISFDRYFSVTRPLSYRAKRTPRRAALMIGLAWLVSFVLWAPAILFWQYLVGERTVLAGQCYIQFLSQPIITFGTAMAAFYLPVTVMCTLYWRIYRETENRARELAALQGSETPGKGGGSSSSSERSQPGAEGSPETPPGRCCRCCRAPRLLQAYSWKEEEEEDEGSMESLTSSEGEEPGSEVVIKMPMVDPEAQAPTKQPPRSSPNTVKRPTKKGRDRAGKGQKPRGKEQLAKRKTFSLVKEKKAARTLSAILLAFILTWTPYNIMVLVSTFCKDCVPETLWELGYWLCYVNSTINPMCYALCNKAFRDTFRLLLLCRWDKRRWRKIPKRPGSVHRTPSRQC
M1 PAM – positive allosteric modulators of human M1 muscarinic receptor | activation, % at 3 µM | P11229 | AID 588819 | hit rate 0.088% among 360,000 | CHO-K1 hM1, Fluo-8 calcium fluorescence, ACh EC20; 0% = ACh EC20, 100% = maximal ACh; in the data active = activation above about 19%, passing the limit was not always enough
CHO-K1 Ca ag – M1 agonist counterscreen hit in parental CHO-K1 cells; Fluo-8 calcium fluorescence; scaled to maximal ATP response, vehicle zero; activation, % at 3 µM; hit rate 0.48% among 360,000; in the data active = activation above about 15%;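 note: untransfected CHO-K1 host cells lacking M1 receptor as counterscreen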
M1 antag – antagonists of human M1 muscarinic receptor | hit rate 1.3% among 360,000 | AID 588852 | inhibition, % at 3 µM | CHO-K1 hM1, Fluo-8 calcium fluorescence, ACh EC80 antagonist | P11229;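 active = percent inhibition above its own plate's cutoff, namely the mean of that plate's compound wells plus 3 SD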;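 note: peak over basal fluorescence ratio during 140 s after agonist addition; 0% = ACh EC80 plus DMSO and 100% = DMSO alone without agonist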
* marks the source's active call; other numbers are inactive results; . = not tested or not shown.

SMILES | M1 PAM parental | CHO-K1 Ca antag | CHRM1 agonist | M1 PAM | CHO-K1 Ca ag | M1 antag
C/C(=N\NC(=O)c1cc2ccccc2cc1O)c1ccccn1 | -2 | -15 | 2 | 29* | 0 | -22
CC(C)CC(=O)OC1C(N2CCOCC2)c2c(ccc(/C=C/C(=O)N3CCOCC3)c2O)OC1(C)C (stereo unspecified) | 14 | 4 | -5 | 6 | 15* | 1
Cc1ccc2nc(SCC(=O)Nc3ccc(F)cc3)nc(=O)n2c1 | 15 | -1 | 0 | 1 | 2 | -1
CCN(CC)C1CCN(C(=O)c2cc(COc3ccccc3SC)on2)C1 (stereo unspecified) | 7 | -8 | 1 | -17 | 1 | 56*
CCOc1ccccc1/C=N/NC(=O)c1cccc(S(=O)(=O)N(CC)CC)c1 | 15 | -10 | -5 | -3 | 3 | 0
C=CCN(c1ccccc1)S(=O)(=O)c1ccc(Cl)c(C(=O)OCC(=O)c2[nH]c(C)c(C(C)=O)c2C)c1 | -9 | 29* | -7 | -19 | 4 | 31*
OC(CN1CCN(C(c2ccccc2)c2ccccc2)CC1)c1ccc(Br)cc1 (stereo unspecified) | 0 | -5 | -10 | -22 | 0 | 38*
O=C(CSc1nnc(CNc2ccc(F)cc2)o1)c1ccccc1 | 26 | -16 | -8 | 10 | 3 | -6
O=c1cc(-c2ccccc2)oc2cc(O)ccc12 | 5 | -3 | -2 | 0 | 1 | -6
COc1ccccc1NC(=O)c1ccccc1C(=O)Nc1ccccc1OC | -13 | 12 | -2 | 5 | 3 | 1
CN(C)CCN(C)C1CN(Cc2ccc(F)cc2)S(=O)(=O)C1 (stereo unspecified) | 10 | 14 | -10 | 6 | 0 | -7
O=[N+]([O-])/C=C/c1cn(Cc2ccc(F)cc2)c2ccccc12 | 5 | 8 | -3 | 15 | 1 | 33*
Cc1nc2ncnn2c(N2CCN(C(c3ccccc3)c3ccccc3)CC2)c1C | 4 | -26 | -10 | -2 | 2 | -2
Cc1ccccc1C1(CCN2CCCCC2)CCOC(C)(C)C1 (stereo unspecified) | 21 | -5 | -13 | -26 | 1 | 52*
COC(=O)CN(C)C(=O)c1cccc(OC2CCN(S(=O)(=O)N(C)C)CC2)c1 | 20 | -9 | -2 | 3 | 3 | -4
CN1CCN(CCc2nc3cc(NC(=O)COc4ccc(Cl)cc4)ccc3n2C)CC1 | -4 | 26* | -5 | 1 | -1 | 4
CCCCOc1ccc(C(=O)N/C(=C\c2ccc(OC)cc2)C(=O)OCc2ccco2)cc1 | 23 | -19 | -3 | 2 | 16* | -6
CCCCOC(=O)CSc1nc(N)c(C#N)c(-c2ccc(OCC)cc2)c1C#N | -5 | 27* | -2 | 1 | 0 | -17
O=S(=O)(NC1=NCCCCC1)c1ccc(F)cc1 | 7 | -4 | -3 | 7 | 1 | -1
O=C(CN1CCN(C(c2ccccc2)c2ccccc2)CC1)N1CCOCC1 | 0 | -28 | 5 | -25 | 0 | 63*
CC(C)Nc1ccc(Nc2ccnc3cc4ccccc4cc23)cc1 | 5 | -7 | -7 | -4 | 0 | -9
CC(=O)SCC[N+](C)(C)C | 9 | 5 | 70* | -29 | 0 | 24
CCCC(C(=O)Nc1ccc(S(=O)(=O)N2CCCC2)cc1)c1ccccc1 (stereo unspecified) | 12 | -3 | 8 | 4 | 10 | -6
CCCCC(=O)Nc1ccc2c(c1)nc(CCN1CCN(c3ccccn3)CC1)n2C | -15 | -3 | -9 | -29 | 1 | 74*
Cc1ccnc(SC2CC(=O)N(c3ccc(F)cc3)C2=O)n1 (stereo unspecified) | -2 | 3 | -1 | 10 | 0 | -16
SMILES | M1 PAM parental | CHO-K1 Ca antag | CHRM1 agonist | M1 PAM | CHO-K1 Ca ag | M1 antag
Cc1cc(-c2ccc(C)c(S(=O)(=O)NCC3CCN(Cc4ccccc4F)CC3)c2)on1 | 11 | -5 | -5 | -23 | 1 | 55*
O=C(Nc1ccc2c(c1)OCO2)c1ccc2sc([C@@H]3O[C@H](CO)[C@@H](O)[C@H]3O)nc2c1 | 4 | 0 | -2 | 3 | 0 | -9
CCCOc1ccc(Br)cc1CSC(=N)N | 0 | 21 | -3 | -16 | 36* | 26*
C=CCC1(CC=C)CCCN1C(=O)c1cc(COc2cccc(OC)c2)on1 | -22 | 2 | -3 | -9 | 2 | 18
Cn1cc(CNC(=O)C2CCC(=O)N(Cc3ccccc3F)C2)cn1 (stereo unspecified) | -1 | -6 | 1 | 26* | 0 | -16
COC(=O)CCCCCCCCCCN1CCCCC1 | 16 | -4 | -8 | -24 | 2 | 27*
Cc1c(N2C(=O)c3ccc4c5c(ccc(c35)C2=O)CC4)c(=O)n(-c2ccccc2)n1C | 7 | 5 | -5 | 8 | 0 | -13
COc1ccc(Br)cc1CSC(=N)N | 3 | 1 | -13 | -1 | 2 | 0
O=C(Nc1cccc(S(=O)(=O)Nc2ccc(Cl)cc2)c1)c1ccccn1 | -13 | 6 | -1 | 6 | 0 | 9
CCC1CCCCN1CCCNC(=O)CSc1nc2nc(C)c(Cc3ccccc3)c(C)n2n1 (stereo unspecified) | 21 | -5 | -13 | -28 | 0 | 25*
COc1ccc(C(C)NC(=S)NCc2ccc(F)cc2)cc1OC (stereo unspecified) | -1 | 9 | -2 | 12 | 3 | -6
COc1ccc(C2C=C(c3ccc(Br)cc3)Nc3nc(N4C(=O)CCC4=O)nn32)cc1 (stereo unspecified) | -7 | 33* | -1 | -1 | 0 | 9
CCCCC(O)(CCN1CCOCC1)c1ccc(Cl)cc1 (stereo unspecified) | 10 | -10 | -8 | -21 | 0 | 87*
COc1ccc(-n2c(COc3cccc4ccccc34)nnc2SC(C)C(=O)O)cc1 (stereo unspecified) | -6 | 32* | -11 | 5 | -1 | 4
CCCc1nc(Cl)c(C#N)c2c1CCCC2 | 19 | -12 | 22* | -1 | 0 | -12
CCNC(=O)Nc1cc(S(=O)(=O)Nc2ccc(OC)cc2)ccc1N1CCOCC1 | -18 | 28* | 6 | -11 | 14 | 26
CC(C)c1ccccc1OCCCCN1CCCCC1 | -1 | -8 | -8 | -27 | 1 | 64*
O=C(NCCc1ccco1)c1cc(COc2cccc(C(F)(F)F)c2)on1 | 30 | -7 | -6 | -5 | 0 | 2
O=C(CN1CCN(S(=O)(=O)c2ccccc2)CC1)Nc1ccccc1C(=O)NC1CC1 | 13 | -18 | -4 | -6 | 7 | 13
CCOC(=O)Nc1ccc2c(c1)N(C(=O)CCN1CCN(C)CC1)c1ccccc1S2 | 5 | 1 | 12 | -11 | 0 | -20
Cc1ccc(-c2csc(N/N=C/c3ccco3)n2)cc1 | 21 | -11 | -4 | 0 | 0 | -1
